# Screens (PubChem BioAssay)
# ATXN2 expr inh – Primary qHTS for Inhibitors of ATXN expression. HEK-293 ATXN2-luciferase reporter, luminescence, 24 h. Potency, µM (series often up to 57 µM), inactives show top-dose activity change, negative = inhibition, hits mostly inhibitors. actives 0.72% (n = 360,000); further: on the % scale 0 is the no-effect control and ±100 the full control effect; nearly all actives have a fitted effect of over 55% in size
#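 ATXN2-luciferase reporter cells (luciferase flanked by upstream and downstream ATXN2 gene portions) were treated 24 h at 37 °C with compounds at up to 57 uM. SteadyGlo luminescence gave expression; GF-AFC fluorescence gave viability.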
# TDP1 cell noCPT – qHTS for Inhibitors of human tyrosyl-DNA phosphodiesterase 1 (TDP1): qHTS in cells in absence of CPT; AID 686978, 2013; actives 15% (n = 420,000); DT40 Tdp1-/- hTDP1 cells, no CPT, ATP luminescence, 48 h; Potency, µM (series often up to 46.2 µM), inactives show top-dose activity change, negative = growth inhibition, actives largely listed as inhibitors; further: on the % scale 0 is the no-effect control and ±100 the full control effect; nearly all actives have a fitted effect of over 55% in size
#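 Compound effects on proliferation are scored in DT40 Tdp1-/-;hTDP1 cells in the absence of CPT. ATP levels (CellTiter-Glo luminescence) are recorded after a ≥48 hr, 37 °C incubation.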
# HepG2 tox – qHTS for Inhibitors of TGF-b: Cytotox Counterscreen. HepG2 CAGA-GFP viability, ATP luminescence, 18 h. Potency, µM (titrated, usually from 46.1 µM), for inactives: at the top dose activity change, negative = cytotoxicity, most hits filed as cytotoxic. actives 0.76% (n = 410,000). AID 588856, 2011
#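 CellTiter-Glo luminescence gave cytotoxicity after 18 hours at 37 degrees C. The cells were HepG2 CAGA-GFP in 1% FBS DMEM, stimulated with 500 pg/mL TGF-beta after compound addition. %Activity was normalised to no-cell wells (complete cell-killing) and DMSO (no toxicity), and curves were fitted and classified.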
# TGFb inhibitor – qHTS for Inhibitors of TGF-b. HepG2 CAGA-GFP TGF-b/SMAD3 reporter, GFP fluorescence, 18 h; TGF-beta stimulated, 500 pg/mL final. Potency, µM (highest dose often 46.1 µM), inactives show at the highest dose activity, negative = inhibition, hits mostly inhibitors. actives 1.2% (n = 410,000); further: on the % scale 0 is the no-effect control and ±100 the full control effect; nearly all actives have a fitted effect of over 65% in size
#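 Inhibition was scored as loss of TGF-beta-induced (500 pg/mL final, 18 hours, 37 degrees C) GFP in HEPG2 cells carrying a CAGA-GFP reporter, in DMEM with 1% FBS. Well GFP was summed per cell; Activity was normalised to unstimulated and stimulated DMSO wells, then concentration-response fitting.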
# S2 tox – Viability Counterscreen for Primary qHTS for Inhibitors of ATXN expression; Potency, µM (doses to about 56.7 µM), most hits filed as cytotoxic; S2 cells (HEK-293 line with an ATXN2-luciferase reporter) viability, CellTiter-Fluor protease fluorescence, 24 h; actives 0.49% (n = 400,000); AID 651635, 2014; further: nearly all actives have a fitted effect of over 40% in size
# TDP1 cell CPT – qHTS for Inhibitors of human tyrosyl-DNA phosphodiesterase 1 (TDP1): qHTS in cells in presence of CPT; chicken DT40 Tdp1-/-;hTDP1 cells + 20 nM CPT, ATP luminescence, 48 h; Potency, µM (titrated, usually from 46.2 µM), inactives show top-dose activity change, negative = growth inhibition, most hits filed as inhibitors; actives 12% (n = 420,000); further: on the % scale 0 is the no-effect control and ±100 the full control effect; nearly all actives have a fitted effect of over 55% in size
#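 Chicken DT40 Tdp1-/- cells complemented with human TDP1, 400 cells/well, exposed to compounds plus 20 nM camptothecin for at least 48 h at 37 C; viability read as ATP content by CellTiter-Glo luminescence.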
# Starred values were filed as active, the others as inactive; i = inactive; ? = inconclusive; nt = no result given; ! = a repeat was not active. Rows were chosen to be rich in hits. Some 17% of all compounds tested hit in one or more screens of this group. The call rests on the fitted dose curve; in most records, active means well fitted curve in the direction sought with a large enough effect; inconclusive means small, poorly fitted or top-dose-only effect, or another doubt; inactive means no such curve, though single readings can be large; an effect the other way counts as inactive or inconclusive. Potency means the concentration at half of the fitted maximal effect.
SMILES,ATXN2 expr inh,TDP1 cell noCPT,HepG2 tox,TGFb inhibitor,S2 tox,TDP1 cell CPT
CCN(CC(=O)Nc1c(F)cccc1F)C(=O)c1ccc(S(=O)(=O)N(CC)c2ccccc2)cc1,nt,?,7%,1%,i,?
CCN1/C(=C/C=C/C=C/C=C/c2sc3ccccc3[n+]2CC)Sc2ccccc21,?,0.23µM*,-16%,?,?,0.52µM*
CCCN1C(=O)c2ccccc2NC1c1ccc(OC)c(COc2ccc([N+](=O)[O-])cc2)c1 (configuration not stated),nt,10µM*,-9%,-9%,nt,10µM*
c1ccc(COC(CN2CCCCCC2)CN2CCCCCC2)cc1,nt,21µM*,-26%,2%,?,10µM*
C[C@]12CCC(=O)C=C1C=C[C@@H]1[C@@H]2CC[C@@]2(C)[C@H]1CC[C@@]21CCC(=O)O1,-12%,15µM*!,-31%,-3%,i,?
COC(=O)C1=CN(c2ccc3c(c2)OCO3)C(N)=C(C#N)C1c1ccc(-c2ccccc2)cc1 (configuration not stated),nt,6.5µM*,nt,nt,nt,5.8µM*
CC(C)CCNC(=O)Nc1ccc2c(c1)N(Cc1ccccc1)C(=O)c1ccccc1S2,nt,?,-24%,nt,nt,18µM*
CC1(C)CC(=O)C=C(C(=O)N2CCCC(C(=O)c3cccc(C(F)(F)F)c3)C2)O1 (configuration not stated),-5%,?,-27%,-4%,i,?
COc1ccc2[nH]c3c(c2c1)CCN1C(=O)N([C@@H](C)C(=O)NCCc2ccc(OC)c(OC)c2)C(=O)[C@]31C,-18%,15µM*,-26%,-6%,i,23µM*
CCCCNC(=O)C1(C)CCCCN1C(=O)c1cc2ccccc2s1 (configuration not stated),-3%,15µM*,-3%,-5%,i,8.2µM*
Nc1nc(N)c(N=O)c(Nc2ccc(Cl)c(Cl)c2)n1,-16%,7.3µM*,nt,nt,i,4.1µM*
CCOC(=O)/C(C#N)=C/c1cn(CCC(=O)O)nc1-c1ccc(Cl)cc1,-15%,-15%,3%,16%,?,-2%
CC(=O)c1ccc(Nc2nc(C(N)COCc3ccccc3)cs2)cc1 (configuration not stated),1%,?,-24%,-4%,i,23µM*
CCCCCCCCN1C(=O)[C@H](CC(=O)NCC2CCCCC2)C[C@@]2(C(=O)OC)CC(C)(C)CC=C12,nt,13µM*,nt,nt,nt,?
Cc1ccc(NC(=S)c2nc3ccccc3s2)cc1,42%,?,-24%,?,i,?
Cc1ccccc1-c1cc(=O)c2ccccc2o1,1%,?,-12%,23%,i,21µM*
Cc1cccc(OCCCCn2c(CO)nc3ccccc32)c1,nt,?,-12%,-14%,i,?
CN1CCC(=O)N(C(CSc2ccc(Br)cc2)Cc2ccccc2)CC1 (configuration not stated),nt,nt,-14%,-2%,nt,nt
COc1cc(/C=N/NC(=O)C2CC(=O)N(c3ccc(C)cc3)C2)cc(OC)c1OC (configuration not stated),8%,-22%,17%,5%,i,1%
COc1ccc(-c2noc(-c3ccc(NCc4cccnc4)c([N+](=O)[O-])c3)n2)cc1,14%,-1%,-7%,-10%,i,?
Cc1ccc(N=C2NC(=O)/C(=C/c3cccnc3)S2)c(C)c1,-33%,-21%,-17%,-9%,i,-15%
O=[N+]([O-])c1cccc2ccc(/C=C/c3ccc(Cl)cc3)nc12,35%,-4%,-25%,-21%,i,1%
C=CC[C@@H](CC(=O)N[C@@H](CO)Cc1ccccc1)C(=O)NC[C@@H](OC(=O)[C@@H](CC=C)CC(=O)OC(C)(C)C)c1ccccc1,?,?,-14%,-9%,i,21µM*
Cc1cccc(-n2nnnc2SCC(=O)Nc2ccc(N3CCN(C)CC3)cc2)c1,-1%,?,-20%,-1%,i,-29%
COc1cc(S(=O)(=O)N2CCCCC2)ccc1NC(=O)c1ccccc1Cl,-4%,16µM*,-22%,?,i,16µM*
SMILES,ATXN2 expr inh,TDP1 cell noCPT,HepG2 tox,TGFb inhibitor,S2 tox,TDP1 cell CPT
CC(=O)C1[C@H](N(C)C)CC2C3CC=C4CC(O)CC[C@]4(C)C3CC[C@@]21C (some centres not stated),6%,24%,-2%,42%,i,3%
c1ccc(COc2cccc(-c3cc4nc(NCCN5CCOCC5)ccn4n3)c2)cc1,0%,13µM*,-29%,1%,?,26µM*
Cc1cc2c(=Cc3ccc(N(C)C)cc3)c3ccccc3n2[n+]1C,10µM*,0.46µM*,-29%,6.3µM*,?,0.52µM*
CCn1c(C)nc2cc(S(=O)(=O)C(F)(F)F)ccc21,11%,16µM*,-11%,3%,i,?
CC(C)=CCN1CCN(Cc2cnc(-c3ccccc3)s2)CC1CCO (configuration not stated),nt,?,-18%,-16%,i,26µM*
CC(C)(C)c1ccc(CCC2OCC(C[N+]3(C)CCOCC3)O2)cc1 (configuration not stated),-26%,2.1µM*,8%,25%,i,1.8µM*
COc1ccccc1NS(=O)(=O)c1c(C)nc2sccn2c1=O,-7%,-10%,-6%,-14%,i,-19%
Cc1cc(Cl)ccc1-c1nc(NC(C)C)nc2ccsc12,-8%,23µM*,-11%,11%,i,18µM*
Cc1ccc2c(c1)C1CN(C)CCC1N2S(=O)(=O)c1ccc(C(C)C)cc1 (configuration not stated),-16%,?,-18%,1%,i,?
CCC1CCCCN1S(=O)(=O)c1ccc(NC(=O)c2cccs2)cc1 (configuration not stated),6%,16µM*,-57%,?,i,23µM*
COc1ccc(S(=O)(=O)N2CCC(C(=O)Nc3cccc(C(C)=O)c3)CC2)cc1C,-9%,?,-33%,-3%,i,11µM*
CC1CCN(c2cc(N3CCN(C(=O)c4ccc(F)c(F)c4)CC3)c([N+](=O)[O-])cc2F)CC1,-7%,23µM*,-27%,?,i,?
O=C1NC(=Nc2ccccc2)S/C1=C\c1ccccc1,48%,?,4%,18%,i,?
CCN(Cc1cc2ccccc2[nH]c1=O)C(=O)c1cccc([N+](=O)[O-])c1,-3%,3%,-6%,4%,i,-12%
O=C1C2CC3CC1CC(O)(C3)C2,nt,7%,nt,nt,nt,-2%
CC(C(=O)NCc1ccc(F)cc1)c1ccc([N+](=O)[O-])cc1 (configuration not stated),nt,-30%,1%,1%,i,-28%
